“And” between values parts separate entries of the source, which are not always exact repeats. Equal entries are not always repeated. About 83,000 compounds went through this panel and 20% of them were active in at least one assay; those are over-represented in the sample as a whole.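 Treatment: one concentration, 48 hours, 96-well format. Scoring: percent growth, with anything below 10 considered active.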 The source made the active and inactive calls.
Tests used:
Assay in all cases: NCI-60 one-dose screen, 48 h (100 = growth as untreated, 0 = no growth, -100 = all killed)
[1] = system: DU-145 prostate; conditions: 10 µM
[2] = system: K-562 leukemia; conditions: 10 µM
[3] = system: MALME-3M melanoma; conditions: 10 µM
[4] = system: MDA-MB-231 breast; conditions: 10 µM
[5] = system: SF-268 CNS; conditions: 10 µM
[6] = system: SF-295 CNS; conditions: 10 µM
[7] = system: SF-539 CNS; conditions: 10 µM
[8] = system: UACC-257 melanoma; conditions: 10 µM
[9] = system: M14 melanoma; conditions: 10 µM
[10] = system: HCT-15 colon; conditions: 10 µM
[11] = system: HT29 colon; conditions: 10 µM
[12] = system: SNB-75 CNS; conditions: 10 µM
[13] = system: SNB-19 CNS; conditions: 10 µM
[14] = system: PC-3 prostate; conditions: 10 µM
[15] = system: UACC-62 melanoma
[16] = system: SK-MEL-28 melanoma; conditions: 10 µM
[17] = system: U251 CNS; conditions: 10 µM
[18] = system: SK-MEL-5 melanoma; conditions: 10 µM
[19] = system: LOX IMVI melanoma; conditions: 10 µM
[20] = system: RXF 393 renal; conditions: 10 µM

Measured: growth

CC(CC(=O)c1ccccc1)c1ccccc1 (configuration not stated)
inactive: [1] 112% | [2] 102% | [3] 93% | [4] 119% | [5] 110% | [6] 95.8% | [7] 105% | [8] 94.1% | [9] 119% | [10] 108% | [11] 95.7% | [12] 104% | [13] 109% | [14] 99.5% | [15]; 10 µM unless noted 107% | [16] 101%

CCCCC(=O)c1ccc(OC)cc1
inactive: [1] 104% | [2] 105% | [3] 94% | [4] 109% | [5] 107% | [6] 92% | [7] 110% | [8] 91.2% | [9] 99.4% | [10] 91.3% | [11] 107% | [12] 101% | [13] 104% | [17] 97.9% | [14] 110% | [18] 96.5% | [15]; 10 µM unless noted 111% | [19] 102% | [16] 111%

CC(C)(O)C#CC#CC(C)(C)O
inactive: [1] 113% | [2] 93.6% | [3] 107% | [4] 105% | [5] 106% | [6] 95.1% | [7] 93.8% | [8] 94.4% | [9] 107% | [10] 97.7% | [11] 97.8% | [12] 94% | [13] 112% | [17] 98% | [14] 99.3% | [18] 99% | [15]; 10 µM unless noted 111% | [19] 97% | [16] 99.4%

CC(=O)OCCO
inactive: [1] 110% | [2] 103% | [3] 93.5% | [4] 121% | [20] 105% | [5] 106% | [7] 104% | [8] 102% | [9] 105% | [10] 107% | [11] 120% | [12] 84.7% | [13] 110% | [14] 104% | [15]; 10 µM unless noted 108% | [19] 107% | [16] 100%

CCCCCCCCCCC1CO1 (configuration not stated)
inactive: [1] 108% | [2] 102% | [3] 103% | [4] 111% | [20] 103% | [5] 106% | [7] 105% | [8] 96.4% | [9] 108% | [10] 104% | [11] 108% | [12] 94% | [13] 103% | [17] 97.8% | [18] 100% | [15]; 10 µM unless noted 112% | [19] 102% | [16] 98.4%

CCN(CC)CCCC(C)Nc1ccnc(/C=C/c2ccc(Cl)cc2)c1 (configuration not stated)
active: [2] 0.277% | [3] -60.6% | [4] -28.3% | [20] -61.8% | [5] 9.89% | [7] -69.2% | [8] -77.7% | [9] -85.9% | [10] -33.4% | [12] -49.3% | [17] -58.1% | [18] -96.7% | [15]; 10 µM unless noted -55.8% | [19] -71.2% | [16] -87.5%
inactive: [1] 49.6% | [13] 53.6% | [14] 45.5%

C/C(=N\O)C1(O)CCCCC1
inactive: [1] 100% | [2] 106% | [3] 114% | [4] 94.7% | [5] 82.7% | [6] 110% | [7] 99.2% | [8] 98.3% | [9] 110% | [10] 93.6% | [12] 91.7% | [13] 105% | [17] 95.1% | [14] 129% | [15]; 10 µM unless noted 59.2% | [19] 98.8% | [16] 114%

O=C(O)CCCCNC(=O)c1ccccc1
inactive: [1] 110% | [2] 89.3% | [3] 110% | [4] 99.1% | [5] 102% | [6] 95.1% | [7] 99.8% | [8] 107% | [9] 98.8% | [10] 102% | [11] 101% | [12] 103% | [13] 108% | [17] 98.5% | [14] 100% | [15]; 10 µM unless noted 110% | [19] 91.8% | [16] 111%

O=C(O)c1ccccc1NCc1ccco1
inactive: [1] 118% | [2] 104% | [3] 108% | [4] 104% | [5] 111% | [6] 114% | [7] 103% | [8] 143% | [9] 102% | [10] 108% | [11] 98.7% | [13] 108% | [17] 103% | [18] 100% | [15]; 10 µM unless noted 101% | [19] 93.5% | [16] 111%

COc1cccc(O)c1O
inactive: [1] 27% | [2] 78.4% | [3] 67% | [4] 85.5% | [20] 72.7% | [6] 104% | [7] 20.6% | [8] 72.3% | [9] 44.6% | [10] 38.4% | [11] 104% | [12] 56.3% | [13] 65.1% | [17] 65.1% | [14] 79.5% | [18] 55.9% | [15]; 10 µM unless noted 45.5% | [19] 53.7% | [16] 74.1%

Cc1ccncc1C(N)=O
inactive: [1] 106% | [2] 101% | [3] 106% | [4] 116% | [5] 98.2% | [6] 120% | [7] 95.7% | [8] 110% | [9] 103% | [10] 96.6% | [11] 105% | [12] 80.9% | [18] 100% | [15]; 10 µM unless noted 95.8% | [19] 93.2% | [16] 114%

CC1NC(=O)NC1CCCCCC(=O)O (configuration not stated)
inactive: [1] 108% | [2] 125% | [3] 106% | [4] 91.4% | [20] 105% | [5] 96.5% | [7] 105% | [8] 86.6% | [9] 95% | [10] 98.4% | [11] 102% | [12] 94% | [13] 99.8% | [14] 86.4% | [18] 102% | [15]; 10 µM unless noted 96.7% | [19] 93.3% | [16] 115%

COc1cc2c3cc1Oc1c(OC)c(OC)cc4c1C(Cc1ccc(O)c(c1)Oc1ccc(cc1)CC3N(C)CC2)N(C)CC4 (configuration not stated)
active: [2] 0.419% | [3] -79.3% | [4] -24.1% | [20] -14.9% | [7] -23.5% | [8] -62.2% | [9] -77.8% | [17] -95.9% | [14] 1.26% | [18] -98.2% | [19] -90.5%
inactive: [1] 33.4% | [5] 36.2% | [12] 33.3% | [13] 27.2% | [15]; 10 µM 27.6%
98.2% (inactive) and -80.6% (active): [15]; 100 µM

Nc1ccc(N=Nc2ccc(O)cc2)c(N)n1
inactive: [1] 79.3% | [2] 39.2% | [3] 72% | [4] 73.7% | [20] 91.6% | [5] 73.1% | [7] 66.5% | [8] 97.9% | [9] 70.9% | [11] 103% | [12] 82.5% | [13] 98.1% | [17] 76.6% | [14] 60.7% | [18] 73.3% | [15]; 10 µM unless noted 41% | [19] 79.4% | [16] 89.2%

Cc1ccc(S(=O)(=O)O)c(C)c1
inactive: [1] 108% | [2] 98.8% | [3] 88.4% | [4] 116% | [20] 117% | [5] 114% | [7] 101% | [8] 108% | [9] 101% | [10] 104% | [11] 103% | [12] 82.8% | [13] 109% | [17] 97.1% | [14] 99.1% | [18] 105% | [15]; 10 µM unless noted 120% | [19] 95.3% | [16] 106%

CCOC(=O)CCCC(=O)OCC
inactive: [1] 103% | [2] 101% | [3] 95.7% | [4] 100% | [5] 96.7% | [6] 101% | [7] 98.4% | [8] 99% | [9] 99.2% | [10] 104% | [11] 110% | [12] 87.8% | [13] 106% | [17] 99.9% | [14] 100% | [18] 106% | [15]; 10 µM unless noted 102% | [19] 98.9% | [16] 109%

CC(=O)c1ccc2c(ccc3ccccc32)c1
inactive: [1] 111% | [2] 90.5% | [3] 110% | [4] 105% | [5] 104% | [6] 99.3% | [7] 97.5% | [8] 108% | [9] 89.1% | [10] 68.4% | [12] 105% | [13] 99.4% | [17] 92.1% | [14] 104% | [18] 96.8% | [15]; 10 µM unless noted 96.5% | [19] 107% | [16] 108%

c1ccc(CN2COc3c(ccc4c3OCN(Cc3ccccc3)C4)C2)cc1
active: [2] 3.62% | [4] 1.06% | [6] 0.773% | [7] -21.5% | [9] -0.269% | [15]; 10 µM unless noted -39.1%
inactive: [1] 25.3% | [3] 28.4% | [5] 15.1% | [8] 12.1% | [10] 28% | [11] 27% | [12] 43.7% | [13] 24%
